The record followed here is PubChem BioAssay.

Activity calls are given as the source filed them.

The test system of assay [1] is XIP peptide (Xip251-270) binding. Kind of assay: XIP fragment 251-270 binding compounds – biochemical, small-molecule microarray, fluorescence 635/667 nm, 0.1 µg/mL protein, primary screen (AID 1182). The conditions noted are these: fluorescent protein binding, 635 nm, higher = more signal, called active from +8 up or from −8 down.
Assay [2] concerns XIP peptide (Xip251-270). Nature of the assay: compounds binding XIP fragment 251-270 – biochemical, small-molecule microarray, fluorescence 635/667 nm, 0.5 µg/mL protein, primary screen (AID 1183). The following applies: fluorescence 635 nm, higher = more signal.
Assay [3] in a line: blood-stage malaria parasite viability loss – strain 3D7, DAPI fluorescence, 100 nL, primary screen (AID 1184).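 Further: parasites grown inside human red blood cells in medium with human serum.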 The following applies: P. falciparum 3D7 growth, 3 d, higher = more signal.
Assay [4] concerns the target Homeobox protein Hox-A13 (Mus musculus) (UniProt Q62424). Kind of assay: disruptors of Hoxa13 oligonucleotide interaction – biochemical, fluorescence polarization, labeled oligonucleotide, primary screen (AID 1185). The following applies: Hoxa13:DNA binding, 15 min, higher = more signal, called active from +8 up or from −8 down.

Homeobox protein Hox-A13 (Mus musculus), sequence (Q62424 whole entry, looked up): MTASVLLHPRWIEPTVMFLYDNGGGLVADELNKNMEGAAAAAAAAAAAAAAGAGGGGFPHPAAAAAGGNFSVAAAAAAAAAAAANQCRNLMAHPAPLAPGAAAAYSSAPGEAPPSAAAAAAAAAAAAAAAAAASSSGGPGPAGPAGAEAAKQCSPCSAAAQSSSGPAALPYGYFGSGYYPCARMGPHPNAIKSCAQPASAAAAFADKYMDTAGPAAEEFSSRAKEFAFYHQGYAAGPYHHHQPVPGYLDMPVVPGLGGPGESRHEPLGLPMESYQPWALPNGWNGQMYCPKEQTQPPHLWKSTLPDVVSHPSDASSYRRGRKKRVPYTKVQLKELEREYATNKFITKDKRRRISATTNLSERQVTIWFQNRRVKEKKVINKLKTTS

For `C[C@@H]1CC[C@H]2C(=O)OC(Cc3ccccc3)CN2[C@H]1c1ccc(Br)cc1` (stereo partly specified), the composite z-score in assay [1] was -0.0207 (inactive); in assay [2], 0.276. The z-score in assay [3] is 0.695; in assay [4] it was -3.22 (inactive).

For `CCN1C(=O)[C@H]2[C@H]3[C@H](O)[C@H](O)CC(=NO[C@@H]4O[C@H](COC(C)=O)[C@@H](OC(C)=O)[C@H](OC(C)=O)[C@H]4OC(C)=O)[C@@H]3CC[C@H]2C1=O`, the composite z-score was 0.369 (inactive) in assay [1] and -0.191 in assay [2]. In addition, the results for the z-score in assay [3] and in assay [4] were 1.87 and -1.75 (inactive), respectively.

On to `CC(C)=CCCC(C)=CCON=C1C[C@@H](O)[C@@H](O)[C@@H]2[C@@H]3C(=O)N(Cc4ccc5c(c4)OCO5)C(=O)[C@@H]3CC[C@@H]12`, for which the composite z-score in assay [1] is 1.07 (inactive); in assay [2] it was 0.245. In addition, the values for the z-score in assay [3] and in assay [4] were -0.526 and -0.814 (inactive), respectively.

Consider `O=C1[C@H]2[C@H]3[C@H](O)[C@H](O)CC(=NOCc4ccccc4)[C@@H]3CC[C@H]2C(=O)N1c1cccc(Oc2ccccc2)c1`, for which the values for the composite z-score in assay [1] and in assay [2] were 0.811 (inactive) and 0.123, respectively. Further, the z-score in assay [3] was -0.129; in assay [4], -1.24 (inactive).

For the compound `COC(=O)CC=C[C@@H](C)[C@@H](C=NOC[C@@H](C)[C@H](OCc1ccccc1)C(C)C)OC`, the composite z-score is 0.0918 (inactive) in assay [1] and -0.0012 in assay [2]. For the same compound, the values for the z-score in assay [3] and in assay [4] were -0.469 and -3.36 (inactive), respectively.

For the compound `CC(C)=NO[C@H](C)c1cn([C@@H]2COC[C@H]2O)nn1`, the composite z-score in assay [1] is 0.496 (inactive); in assay [2], 0.0358. Also, the z-score was 0.672 in assay [3] and 0.141 (inactive) in assay [4].

Regarding `C=CC[C@@H]1C=C[C@H](ON=C[C@@H](NS(=O)(=O)c2ccc(C)cc2)[C@H](C)C=CCC(=O)OC)[C@@H](CO)O1`, the composite z-score in assay [1] is 0.278 (inactive); in assay [2], 0.463. Moreover, the z-score was -0.174 in assay [3] and -4.66 (inactive) in assay [4].

Regarding `COC(=O)[C@H](C)NC(=O)CC=C[C@@H](C)[C@@H]1C=C[C@H](O)[C@@H](CO)O1`, the composite z-score in assay [1] is 0.672 (inactive); in assay [2], 0.0241. In addition, the z-score in assay [3] is -1.66; in assay [4], -0.56 (inactive).

As to `C[C@@H]1CC[C@H]2C(=O)O[C@@H](CN=[N+]=[N-])CN2[C@H]1c1ccc(Br)cc1`, the composite z-score in assay [1] was 0.223 (inactive); in assay [2], 0.688. Moreover, the figures for the z-score in assay [3] and in assay [4] were -1.72 and -0.917 (inactive), respectively.

As to `C[C@@H]1CC[C@H]2C(=O)N3[C@@H](CC[C@@H](C)[C@@H]3c3ccc(Br)cc3)C(=O)N2[C@H]1c1ccc(Br)cc1`, the composite z-score in assay [1] is -0.22 (inactive); in assay [2], 0.335. The results for the z-score in assay [3] and in assay [4] were -0.212 and -3.21 (inactive), respectively.

On to `CCc1cc2c(nc1CC)CCN(CCC(C)=NOCC[C@@H]1C=C[C@H](OC(C)=O)[C@@H](COC(C)=O)O1)C2`, for which the figures for the composite z-score in assay [1] and in assay [2] were -0.0297 (inactive) and 0.45, respectively. Further, the z-score in assay [3] was -0.876; in assay [4] it was -5.38 (inactive).

Regarding `CC(=O)OC[C@H]1O[C@H](CC=NO[C@@H](C)c2cc(-c3c(C)cc(C)cc3C)no2)C=C[C@@H]1OC(C)=O`, the composite z-score in assay [1] was 0.205 (inactive); in assay [2] it was -0.445. Moreover, the values for the z-score in assay [3] and in assay [4] were -0.863 and -5.88 (inactive), respectively.

`O=C1[C@H]2CCn3c(=O)n(-c4ccccc4)c(=O)n3[C@H]2[C@H](O)[C@@H]2O[C@H]12`: the composite z-score is -0.0756 (inactive) in assay [1] and 0.614 in assay [2]. In addition, the figures for the z-score in assay [3] and in assay [4] were -0.815 and -0.418 (inactive), respectively.

Consider `O=C(NCCC[N+]1=CC=NC1c1ccccc1)N1CCCc2nc(-c3ccc(Br)cc3)ccc21` (stereo unspecified), for which the composite z-score in assay [1] is 0.638 (inactive); in assay [2], 0.0388. Besides, the z-score was -0.449 in assay [3] and -7.21 (inactive) in assay [4].

As for `COC(=O)[C@@H]1CC[C@H](C)[C@@H](c2ccc(Br)cc2)N1C[C@@H](O)CN=[N+]=[N-]`, the composite z-score in assay [1] is -0.193 (inactive); in assay [2], -0.03. For the same compound, the z-score in assay [3] was -0.877; in assay [4] it was -3.81 (inactive).

With `CC(C)(C)N1C(=O)[C@H]2[C@H]3[C@H](O)[C@H](O)CC(=NOC[C@@H](O)COCc4ccco4)[C@@H]3CC[C@H]2C1=O`, the composite z-score was -0.484 (inactive) in assay [1] and 0.502 in assay [2]. Moreover, the z-score in assay [3] was -0.0662; in assay [4] it was -2.78 (inactive).

Consider `CCN1C(=O)[C@H]2[C@H]3[C@H](O)[C@H](O)CC(=NOCC=C(C)CCC=C(C)C)[C@@H]3CC[C@H]2C1=O`, for which the values for the composite z-score in assay [1] and in assay [2] were -0.544 (inactive) and 0.615, respectively. Moreover, the z-score in assay [3] was -0.298; in assay [4], -3.73 (inactive).

As to `CCOC(=O)[C@H](CC(C)C)NC(=O)CCC1CC(OC(=O)NCc2ccc3c(c2)OCO3)CC2(CCCC(COC(=O)NCCC(C)C)O2)O1` (stereo partly specified), the composite z-score in assay [1] was 0.554 (inactive); in assay [2] it was 0.842. The values for the z-score in assay [3] and in assay [4] were -0.278 and -1.7 (inactive), respectively.

In the case of `CC(C)CON=C1[C@H]2CCn3c(=O)n(C)c(=O)n3[C@H]2[C@H](O)[C@@H]2O[C@H]12`, the composite z-score was -0.12 (inactive) in assay [1] and 0.245 in assay [2]. The figures for the z-score in assay [3] and in assay [4] were 1.43 and 0.322 (inactive), respectively.
